Autofluor counter = counter-screen for toxin protease inhibitors: compound fluorescence; compound autofluorescence counterscreen, microsphere flow cytometry; hits give high values; fluorescence intensity (test concentration not listed); 3.1% of 360,000 active; AID 624483; in the data active means fluorescence intensity above about 16000; inconclusive means no clear call, values can overlap the other calls
BoNT-F LC inh = BoNT/F light chain protease inhibitors, primary screen, biochemical, flow cytometry, MLPCN library. Botulinum neurotoxin type F light chain protease (Clostridium botulinum). Multiplex microsphere protease cleavage assay. 0.22% of 360,000 active. inhibition, % at 10 µM. AID 588497, 2011; in the data active means inhibition above about 35%, passing the limit was not always enough; inconclusive means no clear call, values can overlap the other calls; further: plate controls were buffer without enzyme for full effect and enzyme alone for no effect
Anthrax LF prot = Bacillus anthracis LF protease inhibitors, primary screen, biochemical, multiplex microsphere, MLPCN library | Lethal factor (Bacillus anthracis), P15917 | multiplex microsphere protease cleavage assay | inhibition, % at 10 µM | 0.12% of 360,000 active | AID 588501, 2011; further: plate controls were buffer without enzyme for full effect and enzyme alone for no effect
MazEF act = activators of E. coli MazEF toxin-antitoxin RNase, primary screen, biochemical, fluorescence, uHTS. activation, % at 20 µM. 0.32% of 350,000 active. FAM/BHQ RNA-DNA oligo cleavage fluorescence, 5 h. Endoribonuclease toxin MazF (Escherichia coli (strain K12)), P0AE70; in the data active means activation above about 50%
Target sequence (P0AE70 whole entry, looked up): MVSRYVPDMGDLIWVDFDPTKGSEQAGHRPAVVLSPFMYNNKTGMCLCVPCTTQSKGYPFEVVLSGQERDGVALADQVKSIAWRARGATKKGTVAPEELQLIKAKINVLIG
BH1578 lux ind = inducers of Vibrio cholerae quorum light production without autoinducers, primary screen, BH1578 luxS cqsA deficient, single point; V. cholerae BH1578 lux reporter, luminescence, 6 h; activation, % at 18.7 µM; 0.16% of 350,000 active; AID 588436, 2011; in the data active means activation mostly above about 9.7%, no sharp cut-off; inconclusive means no clear call, values can overlap the other calls; inactive means mostly below about 3.7%
BoNT-A LC inh2 = BoNT/A light chain protease inhibitors, primary screen, biochemical, flow cytometry, MLPCN library. multiplex microsphere protease substrate cleavage. inhibition, % at 10 µM. 0.17% of 360,000 active. AID 588499, 2011; further: plate controls were buffer without enzyme for full effect and enzyme alone for no effect
The depositor's hits bear a star; i = inactive; ? = inconclusive; nt = no result shown. In the library only some 3.9% were active in any assay of this set; here they are far more common. Unless noted, no stated cut-off is given here; in the data, active means inhibition above about 30%; inconclusive means no clear call, values can overlap the other calls; inactive means below that.

SMILES | Autofluor counter | BoNT-F LC inh | Anthrax LF prot | MazEF act | BH1578 lux ind | BoNT-A LC inh2
CCCOc1ccc(/C=c2\sc3ncnn3c2=O)cc1 | 4162 | 1 | -4 | 2 | i | 1
COc1ccc(CNCC(O)(c2ccccc2)c2ccc(F)cc2)cc1 (stereo not given) | 4049 | 0 | 2 | 3 | i | 0
O=C(Nc1ccc2ccccc2c1)c1cn(-c2ccccc2)nc1-c1cccs1 | 16591* | -7 | -3 | -11 | i | 0
COc1ccc(Cc2c(-c3ccccc3)nc3ccc(Br)cn23)c(C)c1 | 5928 | -1 | 21 | nt | nt | 40*
C#CCOCCOCCOCCNc1nc(N2CCN(C(=O)Cn3cc(CC(C)O)nn3)CC2)nc(N2CCN(C(=O)[C@H](CCCCN)n3cc(CC(C)O)nn3)CC2)n1 (stereo not given in full) | 4276 | -16 | -7 | 6 | i | -1
O=C1NC[C@H](CCCCN2C[C@H](Cc3ccccc3)N(Cc3ccccc3)C(=O)C2=O)N(CCc2ccccc2)C1=O | 6611 | -12 | 5 | nt | nt | 0
COc1cc2cc(/C=C/C(=O)c3ccco3)c(Cl)nc2cc1OC | 4079 | 9 | 4 | 267* | i | 7
CC(=O)N(CCC1(C(C)C)CCOC(C)(C)C1)Cc1ccco1 (stereo not given) | 19564* | 1 | 0 | -3 | i | ?
COc1ccc(N2CCN(c3nc(NCCc4ccc(OC)c(OC)c4)nc(OC)n3)CC2)cc1 | 22889* | 0 | -5 | -6 | i | ?
Cc1nc(SCC(=O)c2ccc(F)cc2)c([N+](=O)[O-])[nH]1 | 2519 | -2 | -3 | 6 | 0 | 1
c1coc(Cn2c(SCc3nc4ccccc4[nH]3)nnc2-c2cccs2)c1 | 18667* | 3 | 1 | 1 | 2 | 2
Cc1ccc(NC(=O)COc2nc(C)cs2)cc1 | 16659* | -2 | -1 | -1 | -3 | -1
O=C(c1cccn2c(=O)c3cc(Cl)ccc3nc12)N1CCN(Cc2ccc3c(c2)OCO3)CC1 | 16508* | 11 | -8 | 6 | 0 | 11
CC(=O)c1cccc(NC(=O)CN2C(=O)NC(C)(C)C2=O)c1 | ? | -6 | -4 | 2 | i | -1
S=C1SCN(Cc2ccccn2)CN1Cc1ccco1 | 16488* | -3 | 2 | -4 | i | 1
COc1ccc(C(CNC(=O)c2cccc(Br)c2)N2CCCC2)cc1 (stereo not given) | 28340* | -2 | -4 | 11 | i | -2
Cn1c(=O)n(C)c2cc(S(=O)(=O)N3CCOCC3)ccc21 | 20981* | -1 | 0 | 7 | -2 | ?
CCN1C(=O)CSc2ccc(C(=O)NC3CCCCC3)cc21 | 20222* | -1 | -2 | 0 | 1 | 0
CCOCCCn1c(=S)[nH]c2cc(C(=O)NCCOC)ccc2c1=O | 19971* | 1 | -2 | 3 | -13 | 2
COc1ccc2cc(C(=O)N3CCC(Cc4ccccc4)CC3)[nH]c2c1 | 3914 | 7 | -6 | -21 | 1 | 0
CC(C)C(=O)N1CCC1(C)C(=O)Nc1cc(-c2ccccc2)nn1C (stereo not given) | 3759 | -4 | -1 | nt | i | 0
CCOC(=O)c1cc(NC(=O)c2ccc(OC)cc2)c(=O)oc1-c1ccccc1 | 22500* | -2 | -4 | -8 | -4 | ?
CC(C)C(NCc1c(Cl)cccc1Cl)C(=O)O (stereo not given) | 21266* | 7 | -1 | 2 | 0 | 5
O=C(CSc1n[nH]c(-c2ccncc2)n1)NCCc1ccccc1 | 2758 | -6 | 1 | 8 | -2 | 0
CC(=O)c1ccc(NS(=O)(=O)Cc2ccccc2)cc1 | 12649 | 0 | 4 | -8 | -1 | 1
SMILES | Autofluor counter | BoNT-F LC inh | Anthrax LF prot | MazEF act | BH1578 lux ind | BoNT-A LC inh2
CCOC(=O)C1(S(=O)(=O)c2ccc(Cl)cc2)CCN(Cc2ccc(C)cc2)CC1 | 20535* | -4 | -9 | 2 | i | 0
COC(=O)c1c(-c2ccccc2)csc1NC1=NS(=O)(=O)c2ccccc21 | 1956 | -4 | -1 | -2 | 0 | 0
CCN(CC)C(=O)CSc1nnc(CCN)o1 | 23987* | -2 | -2 | 3 | 0 | -2
CCC(CC)CN1CCN=C1N(C)C | 3662 | 5 | -3 | 9 | i | -1
COC(=O)Cc1cc(=O)[nH]c(/N=C(\N)Nc2ccc(C(C)C)cc2)n1 | 3937 | 0 | -3 | 12 | -1 | 0
COC(=O)NNC(=O)COc1ccc(Br)c(C)c1 | 8226 | 1 | 2 | 7 | i | 0
O=C(CCCn1c(SCC(=O)Nc2ccccc2C(F)(F)F)nc2ccccc2c1=O)NCC1CCCO1 (stereo not given) | 5334 | 5 | 0 | 7 | i | 3
CCOc1cc(CNn2cn[nH]c2=S)cc(Cl)c1OCc1ccccc1F | 2027 | -3 | -1 | -5 | 0 | -1
Clc1ccccc1-c1nn2c(COc3ccccc3)nnc2s1 | 10753 | -7 | -2 | -9 | i | 0
Nc1ccn([C@@H]2O[C@H](C(=O)N3CCSC3)[C@@H](O)[C@H]2O)c(=O)n1 | 5372 | -7 | 2 | nt | nt | 0
CCOC(=O)c1cccc(S(=O)(=O)N(CCO)Cc2cc3cc(OC)c(OC)cc3[nH]c2=O)c1 | 24123* | -1 | 3 | 4 | 0 | -1
CCc1ccc2c(c1)[C@]1(C(=O)N2)[C@@H]2C(=O)N(Cc3ccccc3)C(=O)[C@@H]2[C@@H]2CCCN21 | 21738* | 4 | -2 | -1 | i | 2
Cc1ccc(NC(=O)C2CCCN2C(=O)NCc2ccccc2)cc1 (stereo not given) | 3906 | 0 | -6 | 2 | i | 0
CN(C)S(=O)(=O)c1ccc(S(=O)(=O)N(Cc2ccco2)Cc2ccccc2Cl)cc1 | 10976 | -8 | 0 | 14 | 0 | -1
Cc1cccc(C(=O)Nc2cccc3cccnc23)c1 | 3902 | -5 | 8 | 5 | i | 0
Cc1cc(/C=C2\C(=O)NC(=O)N(c3ccc(Br)cc3)C2=O)c(C)n1-c1cc(C(=O)O)cc(C(=O)O)c1 | 3824 | 5 | 5 | -62 | 0 | -3
CC(=O)Nc1nc(-c2ccc(Cl)cc2)nc(C)c1C(C)=O | 5272 | 35* | -4 | -2 | i | 3
CCN(CC)C(=O)CSc1nnc(CCNC(=O)OC(C)(C)C)o1 | 23519* | -1 | 0 | 0 | i | 0
CC(=O)c1ccc(OC(=O)c2cccs2)cc1 | 24802* | -7 | -1 | -3 | 0 | -3
CCOc1ccc(NC(=O)Nc2cc(C)ccc2F)cc1 | 16132* | 2 | -5 | 8 | i | 1
CCCSc1nc(-c2ccccc2)cc(C(F)(F)F)c1C#N | 19871* | 10 | -3 | -4 | 3 | 10
COc1cccc(C(=O)NCC(=O)N2CCC3(CC2)NCCc2[nH]cnc23)c1OC | 6255 | 2 | 2 | 2 | 0 | 0
